The values below come from PubChem BioAssay (NCATS).

The nature of assay [1]: Primary qHTS for inhibitors of SARS-S pseudo-typed particle cell entry (AID 1479145). For activity change, negative = inhibition: % is set by controls: 0 for no effect and ±100 for the full control effect. Note: nearly all actives have a fitted effect of over 45% in size. Conditions: outcome: dose series up to 57.1 µM unless noted. For orientation: In qHTS, concentration-response curves come from the screen itself.
A short description of assay [2]: Primary qHTS for Huh7 cytotoxicity: counterscreen for inhibitors of MERS-S pseudotyped particle cell entry (AID 1479147). For activity change, negative = cytotoxicity: % is set by controls: 0 for no effect and ±100 for the full control effect. As to conditions: outcome: dose series up to 57.1 µM unless noted.
Assay [3] is described as follows: Primary qHTS for inhibitors of MERS-S pseudo-typed particle cell entry (AID 1479149). For activity change, negative = inhibition: % is set by controls: 0 for no effect and ±100 for the full control effect. Note: nearly all actives have a fitted effect of over 60% in size. As to conditions: outcome: dose series up to 57.1 µM unless noted.
Assay [4] is described as follows: Primary qHTS for Vero E6 cytotoxicity: counterscreen for inhibitors of SARS-S pseudo-typed particle cell entry (AID 1479150). For activity change, negative = cytotoxicity: % is set by controls: 0 for no effect and ±100 for the full control effect. Conditions: outcome: dose series up to 57.1 µM unless noted.
Assay [5] in a line: Cytotoxicity counterscreen for inhibitors of SARS-CoV-2 cell entry (AID 1645845). Note: nearly all actives have a fitted effect of over 50% in size. As to conditions: outcome: dose series up to 57.1 µM unless noted. An outline of the steps:
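After a 15 min room-temperature ATPLite 1step step, luminescence reflected ATP remaining in HEK293-ACE2 cells exposed to compound for 1 h plus 48 h at 37 C, with percent activity set by cell and no-cell controls.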
For orientation: A counterscreen serves to expose hits that act by an unwanted route or on another target.

Assay [6] in a line: Primary qHTS to identify inhibitors of SARS-CoV-2 cell entry (AID 1645846). Note: nearly all actives have a fitted effect of over 45% in size. As to conditions: SARS-CoV-2 pseudovirus cell entry assay, luminescence; activity change, negative = inhibition: at 57.1 µM (top of the series) unless noted. The essentials:
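Data are normalized to wells receiving SARS-CoV-2-S pseudoparticles and those given bald particles. Entry signal was luciferase luminescence in stable hACE2 Expi293F cells, 48 hr post-infection, after 1 hr compound pretreatment.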

Inconclusive results are not listed. Calls of active or inactive are those of the source. Calls come from the whole dose curve.

As for `O=P(O)(O)OC(Cn1cncn1)(Cn1cncn1)c1ccc(F)cc1F`, the Potency result in assay [1], in assay [2], in assay [3], in assay [4] and in assay [5] was “inactive” each time. Also, the activity change, negative = inhibition in assay [6] was -20.2%.

Regarding `OC(CN1CCCCC1)c1cc(-c2ccccc2)on1` (configuration not stated), the Potency entry in assay [1], in assay [2], in assay [3], in assay [4] and in assay [5] was “inactive” throughout. The activity change, negative = inhibition in assay [6] was -15.3%.

Take `CCNC(=O)CCC/C=C\C[C@@H]1[C@@H](/C=C/[C@@H](O)CCc2ccccc2)[C@H](O)C[C@@H]1O`: the Potency entry in assay [1], in assay [2], in assay [3], in assay [4] and in assay [5] was “inactive” throughout. Also, the activity change, negative = inhibition in assay [6] is -19.7%.

As to `CCOC(=O)[C@H](CS)NCCN[C@@H](CS)C(=O)OCC`, the Potency result in assay [1], in assay [2], in assay [3], in assay [4], in assay [5] and in assay [6] was “inactive” throughout.

Consider `O=P(O)(O)CP(=O)(O)O`, for which the Potency entry in assay [1], in assay [2], in assay [3], in assay [4] and in assay [5] was “inactive” in each case. Besides, the activity change, negative = inhibition in assay [6] was -15.6%.

Take `ClCC1CO1` (configuration not stated) (tested in a mixture with another compound): the Potency result in assay [1], in assay [2], in assay [3], in assay [4] and in assay [5] was “inactive” in each case. For the same molecule, the activity change, negative = inhibition in assay [6] was -15.1%.

With `O=c1c2c(c1=O)N(CCP(=O)(O)O)CCCN2`, the Potency result in assay [1], in assay [2], in assay [3], in assay [4] and in assay [5] was “inactive” in each case. In addition, the activity change, negative = inhibition in assay [6] is 3.47% [at 114 µM].

Regarding `CC(=O)NC(C=O)C(O)C(O)[C@H](O)CO` (some centres not stated), the Potency result in assay [1], in assay [2], in assay [3], in assay [4] and in assay [5] was “inactive” throughout. The activity change, negative = inhibition in assay [6] was -0.156%.

As to `CN1CC(O)c2cc(N=NC(N)=O)c(O)cc21` (configuration not stated), the Potency result in assay [1], in assay [2], in assay [3], in assay [4] and in assay [5] was “inactive” each time. Also, the activity change, negative = inhibition in assay [6] is -20%.

For the molecule `CCOc1ccc(Cc2cc([C@@H]3O[C@H](CO)[C@@H](O)[C@H](O)[C@H]3O)ccc2Cl)cc1`, the Potency result in assay [1], in assay [2], in assay [3], in assay [4] and in assay [5] was “inactive” throughout. Besides, the activity change, negative = inhibition in assay [6] is 0.66%.

As for `CCC(=C(CC)c1ccc(OP(=O)(O)O)cc1)c1ccc(OP(=O)(O)O)cc1`, the activity change, negative = inhibition is -9.86% [at 0.573 µM] (inactive) in assay [1] and -22.1% [at 0.702 µM] in assay [6]. Further, the outcome in assay [2] and in assay [3] was “inactive [at 0.573 µM]” each time. The activity change, negative = cytotoxicity in assay [4] is -3.89% [at 0.573 µM] (inactive); in assay [5], 1.12% [at 0.702 µM] (inactive).

As to `CNC(=O)OCc1cccc(COC(=O)NC)n1`, the Potency result in assay [1], in assay [2], in assay [3], in assay [4], in assay [5] and in assay [6] was “inactive” throughout.

Turning to `C=C1CC2C3CCC4=CC(=O)C=C[C@]4(C)[C@@]3(F)[C@@H](O)C[C@]2(C)[C@@]1(O)C(=O)COC(C)=O` (some centres not stated), the Potency result in assay [1], in assay [2], in assay [3], in assay [4], in assay [5] and in assay [6] was “inactive” throughout.

Consider `CC12C=CC(=O)NC1CCC1C2CCC2(C)C(C(=O)Nc3cc(C(F)(F)F)ccc3C(F)(F)F)CCC12` (configuration not stated), for which the Potency result in assay [1], in assay [2], in assay [3], in assay [4] and in assay [5] was “inactive” in each case. Further, the activity change, negative = inhibition in assay [6] is -8.68%.

For `CC1(C)S[C@@H]2[C@@H](N3C(=O)[C@@H](c4ccccc4)NC3(C)C)C(=O)N2[C@H]1C(=O)O`, the Potency result in assay [1], in assay [2], in assay [3], in assay [4] and in assay [5] was “inactive” in each case. Further, the activity change, negative = inhibition in assay [6] is -21.4%.

Take `CC[C@@H](C)C[C@@H](C)CCCCCCCCC(=O)NC1C[C@@H](O)[C@@H](NCCN)NC(=O)[C@@H]2[C@@H](O)CCN2C(=O)[C@H]([C@H](O)CCN)NC(=O)[C@H]([C@H](O)[C@@H](O)c2ccc(O)cc2)NC(=O)[C@@H]2C[C@@H](O)CN2C(=O)[C@H]([C@@H](C)O)NC1=O` (some centres not stated): the Potency entry in assay [1], in assay [2], in assay [3], in assay [4] and in assay [5] was “inactive” throughout. Besides, the activity change, negative = inhibition in assay [6] is -9.2% [at 27.1 µM].

For the molecule `C=C1CC[C@H](O)C/C1=C\C=C1/CCC[C@]2(C)[C@@H]([C@H](C)CC[C@H](O)C(C)(C)O)CC[C@@H]12`, the Potency entry in assay [1], in assay [2], in assay [3], in assay [4] and in assay [5] was “inactive” in each case. For the same molecule, the activity change, negative = inhibition in assay [6] is -14.2%.

`C[S+](CC[C@H](N)C(=O)O)C[C@H]1O[C@@H](n2cnc3c(N)ncnc32)[C@H](O)[C@H]1O` (some centres not stated): the Potency entry in assay [1], in assay [2], in assay [3], in assay [4], in assay [5] and in assay [6] was “inactive” each time.

For the molecule `CCCCCCCCCCCCCCCC(=O)OCC=C(C)C=CC=C(C)C=CC1=C(C)CCCC1(C)C`, the Potency entry in assay [1], in assay [2], in assay [3], in assay [4] and in assay [5] was “inactive” throughout. Besides, in assay [6], the activity change, negative = inhibition is -0.93%.

As for `C[C@]12C=CC(=O)C=C1CC[C@@H]1[C@@H]2[C@@H](O)C[C@@]2(C)[C@H]1CC[C@]2(O)C(=O)COC(=O)c1cccc(S(=O)(=O)O)c1`, the Potency result in assay [1], in assay [2], in assay [3], in assay [4] and in assay [5] was “inactive” in each case. The activity change, negative = inhibition in assay [6] is -5.05%.

As to `C=CCOc1ccc(CC(=O)O)cc1Cl`, the Potency result in assay [1], in assay [2], in assay [3], in assay [4] and in assay [5] was “inactive” each time. In assay [6], the activity change, negative = inhibition is -9.87% [at 114 µM].

As to `CC[C@H]1[C@@H](O)[C@@H]2[C@H](CC[C@]3(C)[C@@H]([C@H](C)CCC(=O)O)CC[C@@H]23)[C@@]2(C)CC[C@@H](O)C[C@@H]12`, the Potency entry in assay [1], in assay [2], in assay [3], in assay [4] and in assay [5] was “inactive” each time. Moreover, the activity change, negative = inhibition in assay [6] was -6.18%.

For the molecule `NC(=S)NS(=O)(=O)c1ccc(N)cc1`, the Potency result in assay [1], in assay [2], in assay [3], in assay [4] and in assay [5] was “inactive” in each case. Further, in assay [6], the activity change, negative = inhibition is -18.4%.

As for `CC(C)(C)NCC(O)COc1ccccc1C#N` (configuration not stated), the Potency entry in assay [1], in assay [2], in assay [3], in assay [4] and in assay [5] was “inactive” in each case. In assay [6], the activity change, negative = inhibition was -9.12%.

As for `C[C@@H]1C[C@H]2[C@@H]3CCC4=CC(=O)C=C[C@]4(C)[C@@]3(F)[C@@H](O)C[C@]2(C)[C@@]1(O)C(=O)COP(=O)(O)O`, the outcome in assay [1] is “inactive [at 11.4 µM]”; in assay [2], “inactive [at 11.4 µM]”; in assay [3], “inactive [at 11.4 µM]”; in assay [4] it was “inactive [at 11.4 µM]”; in assay [5] it was “inactive [at 11.3 µM]”; in assay [6], “inactive [at 11.3 µM]”.

For `CCC(CC)[C@H](NC(C)=O)[C@@H]1[C@H](O)[C@@H](C(=O)O)C[C@H]1N=C(N)N`, the outcome in assay [1] was “inactive [at 0.573 µM]”; in assay [2], “inactive [at 0.573 µM]”; in assay [3], “inactive [at 0.573 µM]”; in assay [4] it was “inactive [at 0.573 µM]”; in assay [5], “inactive [at 0.702 µM]”. For the same molecule, the activity change, negative = inhibition in assay [6] was -12.4% [at 0.702 µM].

For the molecule `CCC(=O)O[C@]1(C(=O)COC(C)=O)CC[C@H]2[C@@H]3C[C@H](C)C4=CC(=O)C=C[C@]4(C)[C@H]3[C@@H](O)C[C@@]21C`, the Potency result in assay [1], in assay [2], in assay [3], in assay [4] and in assay [5] was “inactive” in each case. Also, the activity change, negative = inhibition in assay [6] is -17.7%.

For `CC(C)(S)C(=O)N[C@@H](CS)C(=O)O`, the Potency entry in assay [1], in assay [2], in assay [3], in assay [4] and in assay [5] was “inactive” in each case. In assay [6], the activity change, negative = inhibition was -16.1%.

In the case of `COc1cc(O)c(C(=O)Nc2nc(C(=O)NCCN(C(C)C)C(C)C)cs2)cc1OC`, the Potency entry in assay [1], in assay [2], in assay [3], in assay [4] and in assay [5] was “inactive” each time. Also, the activity change, negative = inhibition in assay [6] is -17.9%.

In the case of `O=C(O)C1CCc2cc(C3CCCCC3)c(Cl)cc21` (configuration not stated), the Potency result in assay [1], in assay [2], in assay [3], in assay [4] and in assay [5] was “inactive” in each case. Further, the activity change, negative = inhibition in assay [6] is -32.2%.

In the case of `Cc1cc(=O)c(C(=O)N[C@@H](C(=O)N[C@@H]2C(=O)N3C(C(=O)O)=C(CSc4nnnn4C)CS[C@H]23)c2ccc(O)cc2)c[nH]1`, the Potency result in assay [1], in assay [2], in assay [3], in assay [4] and in assay [5] was “inactive” in each case. The activity change, negative = inhibition in assay [6] is -20.7%.

Take `CCCCCCCCCCCCCCCCCCCCCCCCCCCCO`: the activity change, negative = inhibition in assay [1] was -10.7% [at 0.573 µM] (inactive). For the same molecule, the outcome in assay [2] is “inactive [at 0.573 µM]”; in assay [3], “inactive [at 0.573 µM]”; in assay [5] it was “inactive [at 0.702 µM]”; in assay [6], “inactive [at 0.702 µM]”. Moreover, the activity change, negative = cytotoxicity in assay [4] is 3.84% [at 0.573 µM] (inactive).
